In publication PMC7862700, “An all-to-all approach to the identification of sequence-specific readers for epigenetic DNA modifications on cytosine”:

Legend:
Test in all cases: DAPPL (digital affinity profiling via proximity ligation, sequencing); 10 mM Tris-HCl pH 7.5, 50 mM NaCl, 1 mM DTT, 4% glycerol, room temperature, 30 min; GST-TFs on glutathione beads, 16-mer random dsDNA library, 0.1% formaldehyde crosslink after washing; high values mean tight binding
[1] = target: T1, FEV (Homo sapiens, UniProt Q99581 1-238); details: protein: recombinant; tags: N-terminal GST; dsDNA, one strand shown
T1 sequence: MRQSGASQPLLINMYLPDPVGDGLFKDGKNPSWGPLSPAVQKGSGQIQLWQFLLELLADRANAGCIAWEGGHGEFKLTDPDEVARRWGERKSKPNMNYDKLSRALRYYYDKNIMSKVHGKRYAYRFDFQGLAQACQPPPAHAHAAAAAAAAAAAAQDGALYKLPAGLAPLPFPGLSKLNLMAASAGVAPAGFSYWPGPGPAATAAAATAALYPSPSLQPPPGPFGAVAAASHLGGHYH
Method in brief: (§1)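 Each value of binding signal is a hexamer's read frequency for a factor divided by the same hexamer's frequency in the tag-only sample. Barcoded, bead-captured GST fusions of human transcription factors made in yeast were pooled with that sample and incubated with 200 nmole of a random double-stranded 16-mer DNA library in Tris/NaCl/DTT/glycerol buffer at room temperature for 30 min. Washing, 0.1% formaldehyde crosslinking, proximity ligation, PCR and Illumina NextSeq500 sequencing followed.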

[2] = target: ETV5 (Homo sapiens, UniProt P41161 1-510); details: protein: recombinant; tags: N-terminal GST; dsDNA, one strand shown
Method in brief: as §1

[3] = target: HSF1 (Homo sapiens, UniProt Q00613 1-529); details: protein: recombinant; tags: N-terminal GST; chain copies: 3; dsDNA, one strand shown
Method in brief: as §1

[4] = target: T2, SPIC (Homo sapiens, UniProt Q8N5J4 1-248); details: protein: recombinant; tags: N-terminal GST; dsDNA, one strand shown
T2 sequence: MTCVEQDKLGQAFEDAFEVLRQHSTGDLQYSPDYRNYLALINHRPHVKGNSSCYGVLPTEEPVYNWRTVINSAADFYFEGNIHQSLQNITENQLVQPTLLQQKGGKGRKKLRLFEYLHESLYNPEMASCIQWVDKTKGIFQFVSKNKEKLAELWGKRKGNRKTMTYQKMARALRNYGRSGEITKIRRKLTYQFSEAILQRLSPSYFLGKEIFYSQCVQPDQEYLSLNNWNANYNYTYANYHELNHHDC
Method in brief: as §1

[5] = target: ELF4 (Homo sapiens, UniProt Q99607 1-663); details: protein: recombinant; tags: N-terminal GST; dsDNA, one strand shown
Method in brief: as §1

[6] = target: T3, ELK4 (Homo sapiens, UniProt P28324-2 1-405); details: protein: recombinant; tags: N-terminal GST; dsDNA, one strand shown
T3 sequence: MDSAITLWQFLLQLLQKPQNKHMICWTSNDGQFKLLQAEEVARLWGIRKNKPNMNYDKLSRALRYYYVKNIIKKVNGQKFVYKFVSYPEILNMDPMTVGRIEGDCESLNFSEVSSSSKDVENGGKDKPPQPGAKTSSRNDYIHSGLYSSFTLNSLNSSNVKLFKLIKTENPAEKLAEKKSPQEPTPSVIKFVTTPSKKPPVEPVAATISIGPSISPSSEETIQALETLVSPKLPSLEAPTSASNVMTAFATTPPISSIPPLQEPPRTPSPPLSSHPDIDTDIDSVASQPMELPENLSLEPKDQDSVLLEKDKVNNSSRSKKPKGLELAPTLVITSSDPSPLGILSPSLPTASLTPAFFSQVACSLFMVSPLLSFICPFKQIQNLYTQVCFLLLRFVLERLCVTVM
Method in brief: as §1

[7] = target: T4, ETV2 (Homo sapiens, UniProt O00321 1-342); details: protein: recombinant; tags: N-terminal GST; dsDNA, one strand shown
T4 sequence: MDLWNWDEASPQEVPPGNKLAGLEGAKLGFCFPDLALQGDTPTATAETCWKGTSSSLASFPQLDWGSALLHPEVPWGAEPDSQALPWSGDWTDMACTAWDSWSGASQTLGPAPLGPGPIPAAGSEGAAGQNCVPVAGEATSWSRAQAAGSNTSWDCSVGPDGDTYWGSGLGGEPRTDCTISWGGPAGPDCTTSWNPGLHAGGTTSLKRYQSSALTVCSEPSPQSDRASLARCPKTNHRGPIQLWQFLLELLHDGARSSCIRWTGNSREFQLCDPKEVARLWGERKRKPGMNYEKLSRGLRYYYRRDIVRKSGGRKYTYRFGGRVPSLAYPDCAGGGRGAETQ
Method in brief: as §1

[8] = target: T5, ELF3 (Homo sapiens, UniProt P78545 1-371); details: protein: recombinant; tags: N-terminal GST; dsDNA, one strand shown
T5 sequence: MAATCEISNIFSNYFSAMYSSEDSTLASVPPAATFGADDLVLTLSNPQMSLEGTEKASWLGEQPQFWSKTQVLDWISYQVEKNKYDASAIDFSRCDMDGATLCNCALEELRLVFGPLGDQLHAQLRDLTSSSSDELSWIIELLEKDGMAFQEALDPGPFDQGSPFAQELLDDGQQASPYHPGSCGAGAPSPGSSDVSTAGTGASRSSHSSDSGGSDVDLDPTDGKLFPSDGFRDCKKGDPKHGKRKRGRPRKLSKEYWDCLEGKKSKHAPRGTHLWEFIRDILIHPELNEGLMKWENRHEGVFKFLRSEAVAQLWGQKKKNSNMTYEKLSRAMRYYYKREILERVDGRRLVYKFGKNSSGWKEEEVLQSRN
Method in brief: as §1

[9] = target: CRX (Homo sapiens, UniProt O43186 1-299); details: protein: recombinant; tags: N-terminal GST; dsDNA, one strand shown
Method in brief: as §1

[10] = target: ETV1 (Homo sapiens, UniProt P50549 1-477); details: protein: recombinant; tags: N-terminal GST; dsDNA, one strand shown
Method in brief: as §1

[11] = target: T6, ERF (Homo sapiens, UniProt P50548 1-548); details: protein: recombinant; tags: N-terminal GST; dsDNA, one strand shown
T6 sequence: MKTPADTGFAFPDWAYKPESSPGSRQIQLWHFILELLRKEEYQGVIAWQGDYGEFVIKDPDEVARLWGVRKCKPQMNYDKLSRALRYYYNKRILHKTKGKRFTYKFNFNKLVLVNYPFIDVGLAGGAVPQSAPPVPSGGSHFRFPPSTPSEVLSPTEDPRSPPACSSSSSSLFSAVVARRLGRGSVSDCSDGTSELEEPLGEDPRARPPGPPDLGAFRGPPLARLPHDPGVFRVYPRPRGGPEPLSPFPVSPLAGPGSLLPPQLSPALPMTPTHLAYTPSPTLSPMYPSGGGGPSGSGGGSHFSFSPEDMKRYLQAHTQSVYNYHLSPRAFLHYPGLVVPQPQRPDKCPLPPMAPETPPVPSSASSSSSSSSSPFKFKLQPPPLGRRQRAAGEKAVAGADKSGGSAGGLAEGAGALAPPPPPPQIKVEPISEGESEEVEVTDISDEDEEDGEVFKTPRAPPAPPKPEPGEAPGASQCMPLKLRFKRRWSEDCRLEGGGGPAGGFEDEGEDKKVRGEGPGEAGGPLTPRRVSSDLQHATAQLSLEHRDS
Method in brief: as §1

[12] = target: T7, ETV3L (Homo sapiens, UniProt Q6ZN32 1-361); details: protein: recombinant; tags: N-terminal GST; dsDNA, one strand shown
T7 sequence: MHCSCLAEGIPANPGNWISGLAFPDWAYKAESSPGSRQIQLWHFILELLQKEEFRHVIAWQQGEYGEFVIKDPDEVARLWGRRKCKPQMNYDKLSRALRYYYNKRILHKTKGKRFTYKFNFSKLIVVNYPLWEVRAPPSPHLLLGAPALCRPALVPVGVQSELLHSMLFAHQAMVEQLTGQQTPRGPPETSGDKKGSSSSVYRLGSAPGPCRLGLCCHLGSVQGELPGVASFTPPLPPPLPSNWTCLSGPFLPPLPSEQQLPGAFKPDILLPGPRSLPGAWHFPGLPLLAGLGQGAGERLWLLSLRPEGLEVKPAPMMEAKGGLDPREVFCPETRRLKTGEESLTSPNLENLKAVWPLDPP
Method in brief: as §1

[13] = target: T8, ETS2 (Homo sapiens, UniProt P15036 1-469); details: protein: recombinant; tags: N-terminal GST; dsDNA, one strand shown
T8 sequence: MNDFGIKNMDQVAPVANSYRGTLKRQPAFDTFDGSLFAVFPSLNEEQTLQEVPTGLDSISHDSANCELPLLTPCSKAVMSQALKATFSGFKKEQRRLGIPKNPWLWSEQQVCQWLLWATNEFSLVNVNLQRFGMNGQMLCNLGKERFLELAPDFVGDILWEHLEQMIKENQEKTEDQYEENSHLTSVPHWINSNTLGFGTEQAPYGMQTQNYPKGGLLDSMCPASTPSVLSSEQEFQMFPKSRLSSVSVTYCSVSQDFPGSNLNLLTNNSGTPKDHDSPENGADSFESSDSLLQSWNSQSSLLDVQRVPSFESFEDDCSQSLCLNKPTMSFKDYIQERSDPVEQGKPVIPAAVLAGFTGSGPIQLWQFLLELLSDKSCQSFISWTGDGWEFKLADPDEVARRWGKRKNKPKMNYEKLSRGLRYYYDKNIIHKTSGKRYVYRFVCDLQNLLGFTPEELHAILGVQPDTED
Method in brief: as §1

[14] = target: T9, SPDEF (Homo sapiens, UniProt O95238 1-335); details: protein: recombinant; tags: N-terminal GST; dsDNA, one strand shown
T9 sequence: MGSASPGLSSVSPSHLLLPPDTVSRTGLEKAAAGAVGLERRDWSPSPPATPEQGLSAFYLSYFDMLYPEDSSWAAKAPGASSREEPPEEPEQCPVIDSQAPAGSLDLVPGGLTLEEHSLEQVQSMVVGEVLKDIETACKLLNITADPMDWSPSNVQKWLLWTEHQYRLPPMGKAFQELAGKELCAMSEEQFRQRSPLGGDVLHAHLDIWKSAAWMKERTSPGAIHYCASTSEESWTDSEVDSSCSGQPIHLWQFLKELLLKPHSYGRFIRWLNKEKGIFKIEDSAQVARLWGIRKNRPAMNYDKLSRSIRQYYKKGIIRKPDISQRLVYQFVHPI
Method in brief: as §1

[15] = target: T10, ETV7 (Homo sapiens, UniProt Q9Y603 1-341); details: protein: recombinant; tags: N-terminal GST; dsDNA, one strand shown
T10 sequence: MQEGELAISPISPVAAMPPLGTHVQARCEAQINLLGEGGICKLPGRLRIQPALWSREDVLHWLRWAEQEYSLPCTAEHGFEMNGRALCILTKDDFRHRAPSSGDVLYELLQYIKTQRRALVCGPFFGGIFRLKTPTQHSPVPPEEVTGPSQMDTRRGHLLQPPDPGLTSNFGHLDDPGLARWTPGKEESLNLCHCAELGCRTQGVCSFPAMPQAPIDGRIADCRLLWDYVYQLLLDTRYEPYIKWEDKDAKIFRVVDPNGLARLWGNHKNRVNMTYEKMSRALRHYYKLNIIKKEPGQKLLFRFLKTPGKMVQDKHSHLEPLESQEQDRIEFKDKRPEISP
Method in brief: as §1

[16] = target: T11, ELF5 (Homo sapiens, UniProt Q9UKW6-2 1-255); details: protein: recombinant; tags: N-terminal GST; dsDNA, one strand shown
T11 sequence: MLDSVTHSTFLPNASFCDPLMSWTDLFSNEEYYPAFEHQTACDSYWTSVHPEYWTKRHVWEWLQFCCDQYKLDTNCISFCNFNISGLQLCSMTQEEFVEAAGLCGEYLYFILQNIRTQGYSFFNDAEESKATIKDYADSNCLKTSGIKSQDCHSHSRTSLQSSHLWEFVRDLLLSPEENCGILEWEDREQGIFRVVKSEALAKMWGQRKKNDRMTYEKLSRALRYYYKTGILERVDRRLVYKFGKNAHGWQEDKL
Method in brief: as §1

[17] = target: T12, ETV3 (Homo sapiens, UniProt P41162-2 1-143); details: protein: recombinant; tags: N-terminal GST; dsDNA, one strand shown
T12 sequence: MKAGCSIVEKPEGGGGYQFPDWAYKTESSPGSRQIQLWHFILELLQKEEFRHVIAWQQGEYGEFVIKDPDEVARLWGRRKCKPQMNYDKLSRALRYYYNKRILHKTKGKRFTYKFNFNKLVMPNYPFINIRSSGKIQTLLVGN
Method in brief: as §1

[18] = target: ETV6 (Homo sapiens, UniProt P41212 1-452); details: protein: recombinant; tags: N-terminal GST; dsDNA, one strand shown
Method in brief: as §1

ETV5, sequence (P41161 whole entry): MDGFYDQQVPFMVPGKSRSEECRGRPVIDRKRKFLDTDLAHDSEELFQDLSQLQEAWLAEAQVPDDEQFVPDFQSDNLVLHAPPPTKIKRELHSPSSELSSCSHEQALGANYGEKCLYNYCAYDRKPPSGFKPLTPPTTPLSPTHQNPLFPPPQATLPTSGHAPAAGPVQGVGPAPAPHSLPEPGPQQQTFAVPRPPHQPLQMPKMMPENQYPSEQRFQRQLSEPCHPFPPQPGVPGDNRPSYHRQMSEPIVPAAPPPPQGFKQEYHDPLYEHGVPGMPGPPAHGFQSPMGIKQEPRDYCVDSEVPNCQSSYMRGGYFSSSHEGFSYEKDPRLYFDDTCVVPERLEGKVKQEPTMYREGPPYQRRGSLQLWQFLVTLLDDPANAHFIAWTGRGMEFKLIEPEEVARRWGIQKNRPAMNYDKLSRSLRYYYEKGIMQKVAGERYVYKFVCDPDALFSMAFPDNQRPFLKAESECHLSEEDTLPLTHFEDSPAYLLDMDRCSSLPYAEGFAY
HSF1, sequence (Q00613 whole entry): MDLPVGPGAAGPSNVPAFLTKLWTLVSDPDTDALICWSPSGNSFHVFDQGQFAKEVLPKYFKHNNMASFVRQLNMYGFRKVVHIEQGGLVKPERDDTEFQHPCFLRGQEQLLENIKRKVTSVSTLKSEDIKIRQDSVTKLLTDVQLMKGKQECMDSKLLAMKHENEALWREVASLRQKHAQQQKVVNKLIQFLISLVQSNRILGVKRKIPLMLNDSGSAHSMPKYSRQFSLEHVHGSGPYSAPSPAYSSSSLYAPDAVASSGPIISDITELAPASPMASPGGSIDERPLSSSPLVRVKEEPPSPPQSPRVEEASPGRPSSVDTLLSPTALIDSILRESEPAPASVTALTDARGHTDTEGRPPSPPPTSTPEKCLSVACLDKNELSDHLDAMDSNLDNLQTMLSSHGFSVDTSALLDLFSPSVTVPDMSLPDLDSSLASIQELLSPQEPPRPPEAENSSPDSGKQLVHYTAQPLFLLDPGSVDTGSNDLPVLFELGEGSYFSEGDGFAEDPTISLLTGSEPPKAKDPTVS
ETV1, sequence (P50549 whole entry): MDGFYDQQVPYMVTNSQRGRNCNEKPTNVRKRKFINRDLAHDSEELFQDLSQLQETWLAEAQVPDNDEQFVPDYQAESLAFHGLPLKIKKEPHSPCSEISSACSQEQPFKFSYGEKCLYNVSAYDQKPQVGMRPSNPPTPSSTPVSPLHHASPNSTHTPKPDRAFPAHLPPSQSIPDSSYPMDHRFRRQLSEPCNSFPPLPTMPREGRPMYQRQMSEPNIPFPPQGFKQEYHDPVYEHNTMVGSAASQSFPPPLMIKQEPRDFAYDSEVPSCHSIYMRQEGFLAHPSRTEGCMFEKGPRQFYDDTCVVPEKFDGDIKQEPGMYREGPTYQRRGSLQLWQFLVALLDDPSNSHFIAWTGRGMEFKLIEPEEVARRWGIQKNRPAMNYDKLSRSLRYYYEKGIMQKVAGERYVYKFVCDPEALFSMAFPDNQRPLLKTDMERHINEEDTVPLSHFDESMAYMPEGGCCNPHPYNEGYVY
ELF4, sequence (Q99607 whole entry): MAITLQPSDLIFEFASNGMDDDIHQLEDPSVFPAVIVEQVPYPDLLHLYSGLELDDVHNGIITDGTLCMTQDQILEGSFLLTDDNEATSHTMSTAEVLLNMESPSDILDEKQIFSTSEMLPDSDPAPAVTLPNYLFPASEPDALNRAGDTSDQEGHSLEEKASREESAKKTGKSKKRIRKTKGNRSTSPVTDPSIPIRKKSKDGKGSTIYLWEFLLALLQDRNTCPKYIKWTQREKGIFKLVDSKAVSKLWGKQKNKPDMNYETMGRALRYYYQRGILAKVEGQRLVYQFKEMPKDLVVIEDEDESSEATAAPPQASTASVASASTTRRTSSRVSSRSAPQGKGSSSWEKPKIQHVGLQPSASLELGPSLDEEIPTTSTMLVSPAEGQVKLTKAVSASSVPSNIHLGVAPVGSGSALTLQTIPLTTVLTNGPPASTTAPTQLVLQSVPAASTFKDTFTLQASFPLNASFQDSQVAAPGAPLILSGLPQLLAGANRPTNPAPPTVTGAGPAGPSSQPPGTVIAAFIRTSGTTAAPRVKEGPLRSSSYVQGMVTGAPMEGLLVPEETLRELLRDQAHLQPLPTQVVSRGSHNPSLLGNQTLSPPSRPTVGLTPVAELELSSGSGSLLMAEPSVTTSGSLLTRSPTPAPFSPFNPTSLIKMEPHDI
ETV6, sequence (P41212 whole entry): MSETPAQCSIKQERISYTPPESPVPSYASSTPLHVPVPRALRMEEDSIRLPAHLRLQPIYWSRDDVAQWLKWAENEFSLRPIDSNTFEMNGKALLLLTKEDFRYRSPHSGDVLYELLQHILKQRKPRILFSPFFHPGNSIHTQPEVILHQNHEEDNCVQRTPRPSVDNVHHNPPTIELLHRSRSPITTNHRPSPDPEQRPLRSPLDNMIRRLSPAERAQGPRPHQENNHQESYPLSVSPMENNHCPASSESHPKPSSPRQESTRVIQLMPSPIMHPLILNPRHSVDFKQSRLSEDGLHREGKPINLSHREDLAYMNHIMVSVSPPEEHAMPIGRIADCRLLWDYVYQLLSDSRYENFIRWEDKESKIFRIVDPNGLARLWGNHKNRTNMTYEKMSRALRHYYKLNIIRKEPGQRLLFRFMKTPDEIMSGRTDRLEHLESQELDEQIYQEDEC
CRX, sequence (O43186 whole entry): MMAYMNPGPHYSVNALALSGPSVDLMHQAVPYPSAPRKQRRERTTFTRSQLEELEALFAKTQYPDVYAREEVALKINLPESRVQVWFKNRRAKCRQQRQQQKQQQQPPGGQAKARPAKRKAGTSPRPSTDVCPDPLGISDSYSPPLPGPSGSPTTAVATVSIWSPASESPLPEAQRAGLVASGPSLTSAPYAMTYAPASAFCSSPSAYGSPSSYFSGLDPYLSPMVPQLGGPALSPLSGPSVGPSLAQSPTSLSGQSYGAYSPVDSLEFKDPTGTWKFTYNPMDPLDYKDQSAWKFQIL

GCCTCT
binding signal [1]: 1.39 fold enrichment (6-mer frequency, TF over GST control) | binding signal [2]: 1.39 fold enrichment (6-mer frequency, TF over GST control) | binding signal [3]: 1.25 fold enrichment (6-mer frequency, TF over GST control) | binding signal [4]: 1.21 fold enrichment (6-mer frequency, TF over GST control) | binding signal [5]: 1.42 fold enrichment (6-mer frequency, TF over GST control) | binding signal [6]: 1.28 fold enrichment (6-mer frequency, TF over GST control) | binding signal [7]: 1.45 fold enrichment (6-mer frequency, TF over GST control) | binding signal [8]: 1.28 fold enrichment (6-mer frequency, TF over GST control) | binding signal [9]: 1.28 fold enrichment (6-mer frequency, TF over GST control) | binding signal [10]: 1.32 fold enrichment (6-mer frequency, TF over GST control) | binding signal [11]: 1.25 fold enrichment (6-mer frequency, TF over GST control) | binding signal [12]: 1.32 fold enrichment (6-mer frequency, TF over GST control) | binding signal [13]: 1.25 fold enrichment (6-mer frequency, TF over GST control) | binding signal [14]: 1.3 fold enrichment (6-mer frequency, TF over GST control) | binding signal [15]: 1.35 fold enrichment (6-mer frequency, TF over GST control) | binding signal [16]: 1.27 fold enrichment (6-mer frequency, TF over GST control) | binding signal [17]: 1.34 fold enrichment (6-mer frequency, TF over GST control) | binding signal [18]: 1.35 fold enrichment (6-mer frequency, TF over GST control)
